Compound activity as filed in PubChem.
Shown is part of a subset that was picked to be rich in hits.
PNC inhibitor: blocks assembly of the perinucleolar compartment; actives 3.1% (n = 140,000); activity change (PNC), negative = inhibition, % at 10 µM; PC3M PTB-GFP, PNC prevalence imaging, 16 h; hits give low values;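 active = readout at or below -70, meaning at least 70% loss of cells showing the perinucleolar compartment, a nuclear body marking cancer cells; inconclusive = readout between -30 and a set limit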
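Read-out is percentage of cells bearing a perinucleolar compartment, from automated 20x imaging of fixed, Hoechst-stained PC3M PTB-GFP cells. Cells were seeded 4 h, then exposed 16 h to compound (23 nl of library stock) in duplicate plates.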
HttQ103 aggreg: reduces HttQ103-GFP aggregates in PC12 cells. PC12 HttQ103-GFP aggregates, Acumen cytometry, 40 h. Potency, µM (doses to about 46.1 µM), usual class: inhibitors. actives 1.1% (n = 220,000). AID 1688; also: nearly all actives have a fitted effect of over 60% in size
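Steps: seed 1500 PC12 HTTQ103-GFP cells/well; add tebufenozide, 100 nM final; add compound titration; add ATPLite reagent; quantify GFP aggregates by laser scanning cytometry.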
HTT ATP protect: Huntington cell model cytoprotection by ATP luminescence; Potency, µM (titrated, usually from 56.4 µM), actives largely listed as activators; PC12 HTT-Q103 induced, cytoprotection, ATP luminescence, 40 h; actives 0.14% (n = 230,000); also: nearly all actives have a fitted effect of over 45% in size
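Stable PC12 Q103-GFP cells in serum-supplemented, phenol red-free DMEM; induction by tebufenozide at 100 nM final; compound dose series; cell viability quantified luminescently from ATP.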
Numbers stand for hits; – = inactive; ? = inconclusive; · = no result given; [ ] = remark or other dose. Unless noted, calls follow the shape of the dose curve; as a rule, active = well fitted curve in the direction sought with a large enough effect; inconclusive = small, poorly fitted or top-dose-only effect, or another doubt; inactive = no such curve, though single readings can be large; an effect the other way counts as inactive or inconclusive.

SMILES | PNC inhibitor | HttQ103 aggreg | HTT ATP protect
Cc1ccccc1-c1cc2c(nn1)-c1ccccc1C2=O | – | 25µM | –
c1ccc(COc2ccc(Oc3nc(N4CCCCC4)nc(N4CCOCC4)n3)nn2)cc1 | ? | – | –
C/C(N)=C(/C#N)C(=O)CSc1nnnn1-c1ccc(C)cc1C | -133 | ? | –
Cc1cn2c(nc1=O)OC1C(O)C(COC(=O)c3ccccc3)OC12 (centres undefined) | – | ? | –[10 µM]
CCOC(=O)/C(=C/c1ccc(Cl)cc1)NC(=O)c1ccco1 | – | – | –[0.074 µM]
C=CCSc1nnc(NC(=O)CSc2nc3ccccc3[nH]2)s1 | – | – | –
O=C(OCc1nnc(-c2ccc(Br)cc2)o1)c1cncc(Br)c1 | · | – | –
O=C(CC(c1ccccc1)c1ccccc1O)N1CCCC1 (centres undefined) | -88.1 | – | –
O=C(N/N=C/c1cc2c(cc1Cl)OCO2)c1ccc2c(c1)OCCO2 | · | –[9.22 µM] | –[10 µM]
Cc1cccc(C)c1NC(=O)c1ccc(-c2ccc(Cl)cc2Cl)o1 | – | 11.2µM | –
CC1=C(C(=O)Nc2ccccc2)C(c2ccco2)NC(=S)N1 (centres undefined) | – | – | –
Cc1cc(C)nc(N2CCCC(C(=O)Nc3nnc(C(C)C)s3)C2)n1 (centres undefined) | -100.0 | – | –[10 µM]
Cc1ccc(-n2ncc3c(=O)n(CC(=O)N4CCN(c5ccccc5F)CC4)cnc32)cc1C | – | – | –[10 µM]
NCCCNC(=O)c1ccc(/C=N/O)nc1 | · | –[9.22 µM] | –[10 µM]
Cc1ccccc1-n1c(SCc2c(C)noc2C)nnc1-c1ccncc1 | -83 | – | –
CC(Oc1ccc(Cl)cc1Cl)c1nc(-c2ccc(NC(=O)c3ccncc3)cc2)no1 (centres undefined) | – | – | –[10 µM]
O=C(c1cccnc1NCc1ccc(F)cc1)N1CCOCC1 | – | – | –[10 µM]
O=C(Oc1ccccc1)N1CCC2(CCCN(c3ccncc3)C2)CC1 | · | · | –
CCn1c(C)nc2cc(C(=O)N=Nc3c(O)[nH]c4c(C)cc(C)cc34)ccc21 | – | – | –[10 µM]
COc1ccccc1NC(=O)CSc1nnc(Cn2cnc3ccccc32)o1 | · | –[9.22 µM] | –[10 µM]
Cc1cc(N2CCC(C)CC2)nc(-n2nc(C)cc2C)n1 | -96 | – | –[10 µM]
Cc1cc(C)n(CC(O)Cn2cnc3c2c(=O)n(C)c(=O)n3C)n1 (centres undefined) | – | – | –[10 µM]
CC(C)c1cc(-c2cc(C(=O)NCc3ccccc3)on2)nc(NCC2CC2)n1 | · | –[9.22 µM] | ?
N/C(Cc1nc(-c2ccc(Cl)cc2)cs1)=N/O | · | –[9.22 µM] | –[10 µM]
CCOc1cc(NC(=S)Nc2cccc(OC)c2)c(OCC)cc1NC(=O)C1CC1 | -106 | – | –
SMILES | PNC inhibitor | HttQ103 aggreg | HTT ATP protect
Cc1ccc(OCC(=O)NNC(=O)CCC(=O)Nc2ccc(C)cc2C)cc1 | – | – | –
CCn1cnc2scc(-c3ccccc3)c2c1=O | -107 | – | –[0.074 µM]
CCn1cc(CNC(=O)NC2CCCCC2)c(C)n1 | – | – | –[10 µM]
CNC(=O)CN(Cc1ccccc1)S(=O)(=O)c1ccccc1 | – | – | –
CN(c1ccccc1C(=O)Nc1ccc2c(c1)OCO2)S(C)(=O)=O | -100 | – | –[10 µM]
Cc1cc(C)n2cc(CSCc3ccccc3)nc2n1 | -88.6 | – | –[10 µM]
O=[N+]([O-])c1ccc(/C=N/n2c(C3CCCCC3)n[nH]c2=S)cc1 | – | – | –
CS(=O)(=O)Nc1ccccc1C(=O)O | – | – | –
CCN(CC)C(=O)c1ccc(/C=C/c2c[nH]c3ccccc23)[n+](C)c1 | – | – | ·
CCCCCCN=C1CC(C)(C)CC(=O)/C1=C(/O)CCC | · | –[9.22 µM] | –[10 µM]
Cc1ccc(C)c(N2CCN(C(=O)c3ccc(CS(=O)(=O)c4ccccc4C)o3)CC2)c1 | – | 28µM | –[10 µM]
CCCOC(=O)Nc1ccc(C(N)=O)cc1 | ? | – | –
O=c1c(O)c(-c2ccc(O)c(O)c2)oc2c(OC[C@@H]3O[C@@H](O)[C@@H](O)[C@H](O)[C@H]3O)c(O)cc(O)c12 | · | · | –[1.9 µM]
COC(=O)c1cn(Cc2cccc(C)c2)nn1 | – | – | –[10 µM]
CCN(c1cccc(C)c1)S(=O)(=O)c1ccc2[nH]c(=O)c(=O)[nH]c2c1 | -103 | – | –[10 µM]
Cc1ccc(CSc2nnc(-c3ccc(S(=O)(=O)N4CCCC4)cc3)o2)cc1 | -92 | – | –
CCN(CC)CCNC(=O)CS(=O)Cc1nc(-c2ccccc2Cl)oc1C (centres undefined) | ? | – | –
Cc1ccc(C(=O)COC(=O)c2cnccn2)cc1 | -102 | – | –
Nc1nc2n(n1)C(c1ccc(Cl)cc1)CC(c1ccc(F)cc1)N2 (centres undefined) | -119 | – | –
C=C(C)Cn1c(CCn2c3ccccc3c3ccccc32)n[nH]c1=S | – | – | –[10 µM]
CCOc1ccc(-c2nnc3n2N=C(c2ccc(OC)cc2)CS3)cc1 | – | – | –
COc1cc(C2NC(=S)NC(C)=C2C(=O)OC(C)C)ccc1OC(C)C (centres undefined) | – | – | –[1.9 µM]
CC(C)N(C(=O)COC(=O)CNS(=O)(=O)c1ccccc1F)c1ccccc1 | · | – | –
CCOc1ccc(-n2c(C)cc(/C=N\NC(=O)CC(=O)NC3CCCCC3)c2C)cc1 | – | – | –[10 µM]
Cc1ccc(/C=C/C(=O)O)cc1S(=O)(=O)N(CCO)CCO | -103 | – | ·
SMILES | PNC inhibitor | HttQ103 aggreg | HTT ATP protect
Cc1cc(Br)c(NC(=O)CCl)c(Br)c1 | -88.5 | – | –[10 µM]
Cc1c(NC(=O)COC(=O)c2ccc[nH]c2=O)c(=O)n(-c2ccccc2)n1C | – | – | –[10 µM]
Cc1ccc(-c2nnn(CC(=O)Nc3ccc(S(=O)(=O)N4CCC(C)CC4)cc3)n2)cc1 | – | – | –[10 µM]
COc1ccccc1CNCC(O)Cn1c2ccccc2c2ccccc21 (centres undefined) | – | – | –[0.074 µM]
O=C(COc1ccccc1)NCc1ccccc1 | – | – | –
O=C(O)CCCCCn1c(SCC(=O)Nc2ccc(F)cc2)nc2ccsc2c1=O | · | – | –
O=C(CCC1CCCN(c2ncccn2)C1)NCc1ccccc1F (centres undefined) | · | –[9.22 µM] | –[10 µM]
CC(C)SC(=N)N | · | · | –
CCCc1nc(SCC(=O)N2CCC(Cc3ccccc3)CC2)c2c(=O)n(C)c(=O)n(C)c2n1 | ? | 25µM | –
O=C(Nc1ccc([N+](=O)[O-])cn1)c1ccc2c(c1)OCO2 | · | – | –
O=c1c2ccccc2nc(/C=C/c2ccc([N+](=O)[O-])cc2)n1CCCO | ? | ? | –[0.074 µM]
COc1ccc(CCNC(=O)C2CC(=O)N(c3ccc(F)cc3)C2)cc1OC (centres undefined) | – | – | –[10 µM]
CCOc1cc(/C=C2/SC(=S)NC2=O)ccc1OC(=O)c1ccco1 | · | 14.1µM | –
c1ccc(CCNc2ncnc3scc(C4COc5ccccc5O4)c23)cc1 (centres undefined) | ? | – | –
COC(=O)c1ccc(CN(c2ccc(C)cc2)S(=O)(=O)c2ccc3c(c2)OCCO3)o1 | – | – | –
O=C(c1ccc([N+](=O)[O-])cc1)N1C=CC(C(F)(F)F)=NCC1 | · | –[9.22 µM] | –[10 µM]
COc1ccc(C(=O)/C=C/c2ccc(F)cc2)c(OC(=O)c2ccc([N+](=O)[O-])cc2)c1 | – | ? | –[10 µM]
CCc1ccc(O)c(-c2cc(C(=O)Nc3cccnc3)[nH]n2)c1 | · | –[9.22 µM] | –[10 µM]
Cc1ccc(C(=O)N2CCN(c3ccccc3)CC2)cc1C | -107 | – | –
